According to PubChem BioAssay AID1159580 (chemical genetic matrix, 2015):
The whole screen tested about 5,500 compounds, of which about 2,000 (36%) were called active. About 18% were inconclusive and are not listed. Cut-off read from the data, not from the text of the source: active = normalized growth mostly below about 0.91 (no sharp cut-off); inconclusive = no clear call, values can overlap the other calls; inactive = mostly above about 0.92. The list shows a part of the results.

Test: chemical genetic growth profiling, strain panel (AID 1159580);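 note: tested at 20 µM; growth read once vehicle control cultures reached saturation at 30 °C; 1 = growth at the plate median or of vehicle wells; lower values mean less growth of the strain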
Conditions: growth OD

Measured: normalized growth

COc1ccc(-c2oc3cc(O[C@H]4O[C@H](CO)[C@@H](O)[C@H](O)[C@H]4O)c(OC)c(O)c3c(=O)c2OC)cc1O
inactive: S. cerevisiae deletion strains, locus YAL013W, strain DEP1, hits give low values 1.02 | S. cerevisiae deletion strains, locus YAL021C, strain ccr4, hits give low values 1.01 | S. cerevisiae deletion strains, locus YAL026C, strain drs2, hits give low values 0.996 | S. cerevisiae deletion strains, locus YAL030W, strain snc1, hits give low values 1 | S. cerevisiae deletion strains, locus YBL061C, strain skt5, hits give low values 0.996 | S. cerevisiae deletion strains, locus YBR009C, strain hhf1, hits give low values 0.997 | S. cerevisiae deletion strains, locus YBR021W, strain FUR4, hits give low values 1 | S. cerevisiae deletion strains, locus YBR023C, strain chs3, hits give low values 0.992 | S. cerevisiae deletion strains, locus YBR171W, strain sec66, hits give low values 0.99 | S. cerevisiae deletion strains, locus YBR229C, strain ROT2, hits give low values 1 | S. cerevisiae deletion strains, locus YBR231C, strain swc5, hits give low values 0.99 | S. cerevisiae deletion strains, locus YBR279W, strain paf1, hits give low values 1 | S. cerevisiae deletion strains, locus YCL011C, strain gbp2, hits give low values 1 | S. cerevisiae deletion strains, locus YCL016C, strain dcc1, hits give low values 1 | S. cerevisiae deletion strains, locus YCL029C, strain bik1, hits give low values 0.969 | S. cerevisiae deletion strains, locus YCL061C, strain MRC1, hits give low values 0.998 | S. cerevisiae deletion strains, locus YCL069W, strain vba3, hits give low values 0.999 | S. cerevisiae deletion strains, locus YCR088W, strain abp1, hits give low values 0.996 | S. cerevisiae deletion strains, locus YDL005C, strain med2, hits give low values 1.01 | S. cerevisiae deletion strains, locus YDL035C, strain GPR1, hits give low values 0.991 | S. cerevisiae deletion strains, locus YDL040C, strain nat1, hits give low values 0.994 | S. cerevisiae deletion strains, locus YDL074C, strain BRE1, hits give low values 0.925 | S. cerevisiae deletion strains, locus YDL101C, strain DUN1, hits give low values 0.997 | S. cerevisiae deletion strains, locus YDL134C, strain PPH21, hits give low values 0.982 | S. cerevisiae deletion strains, locus YDL185W, strain tfp1, hits give low values 0.984 | S. cerevisiae deletion strains, locus YDL192W, strain arf1, hits give low values 0.961 | S. cerevisiae deletion strains, locus YDR001C, strain nth1, hits give low values 1 | S. cerevisiae deletion strains, locus YDR069C, strain doa4, hits give low values 1 | S. cerevisiae deletion strains, locus YDR101C, strain arx1, hits give low values 0.97 | S. cerevisiae deletion strains, locus YDR137W, strain rgp1, hits give low values 0.905 | S. cerevisiae deletion strains, locus YDR159W, strain sac3, hits give low values 1 | S. cerevisiae deletion strains, locus YDR162C, strain NBP2, hits give low values 0.983 | S. cerevisiae deletion strains, locus YDR195W, strain ref2 1.01 | S. cerevisiae deletion strains, locus YDR297W, strain sur2, hits give low values 0.989 | S. cerevisiae deletion strains, locus YDR318W, strain mcm21, hits give low values 0.962 | S. cerevisiae deletion strains, locus YDR334W, strain swr1, hits give low values 0.996 | S. cerevisiae deletion strains, locus YDR335W, strain msn5, hits give low values 1 | S. cerevisiae deletion strains, locus YDR388W, hits give low values 0.971 | S. cerevisiae deletion strains, locus YDR392W, strain spt3, hits give low values 0.897 | S. cerevisiae deletion strains, locus YDR502C, strain sam2, hits give low values 0.956 | S. cerevisiae deletion strains, locus YEL003W, strain gim4, hits give low values 0.996 | S. cerevisiae deletion strains, locus YEL037C, strain rad23, hits give low values 0.994 | S. cerevisiae deletion strains, locus YEL061C, strain CIN8 (second series), hits give low values 1 | S. cerevisiae deletion strains, locus YEL061C, strain CIN8, hits give low values 0.981 | S. cerevisiae deletion strains, locus YER015W, strain faa2, hits give low values 1.01 | S. cerevisiae deletion strains, locus YER016W, strain bim1, hits give low values 0.997 | S. cerevisiae deletion strains, locus YER110C, hits give low values 0.964 | S. cerevisiae deletion strains, locus YER111C, strain swi4, hits give low values 1 | S. cerevisiae deletion strains, locus YER155C, strain BEM2 (second series), hits give low values 0.998 | S. cerevisiae deletion strains, locus YER155C, strain BEM2, hits give low values 1.01 | S. cerevisiae deletion strains, locus YER167W, strain BCK2, hits give low values 0.999 | S. cerevisiae deletion strains, locus YFR010W, strain ubp6, hits give low values 1 | S. cerevisiae deletion strains, locus YGL078C, strain dbp3, hits give low values 0.975 | S. cerevisiae deletion strains, locus YGL086W, strain mad1, hits give low values 0.97 | S. cerevisiae deletion strains, locus YGL167C, strain pmr1, hits give low values 0.994 | S. cerevisiae deletion strains, locus YGL173C, strain kem1, hits give low values 0.989 | S. cerevisiae deletion strains, locus YGL227W, strain vid30, hits give low values 0.996 | S. cerevisiae deletion strains, locus YGL240W, strain doc1, hits give low values 1.01 | S. cerevisiae deletion strains, locus YGL248W, strain PDE1, hits give low values 0.984 | S. cerevisiae deletion strains, locus YGL253W, strain hxk2, hits give low values 1 | S. cerevisiae deletion strains, locus YGR078C, strain PAC10, hits give low values 0.959 | S. cerevisiae deletion strains, locus YGR135W, strain pre9, hits give low values 0.949 | S. cerevisiae deletion strains, locus YGR229C, strain SMI1, hits give low values 0.956 | S. cerevisiae deletion strains, locus YGR252W, strain gcn5, hits give low values 0.891 | S. cerevisiae deletion strains, locus YHR013C, strain ard1, hits give low values 1.01 | S. cerevisiae deletion strains, locus YHR027C, strain rpn1, hits give low values 1.01 | S. cerevisiae deletion strains, locus YHR030C, strain SLT2, hits give low values 1 | S. cerevisiae deletion strains, locus YHR079C, strain IRE1 (second series), hits give low values 0.99 | S. cerevisiae deletion strains, locus YHR094C, strain hxt1, hits give low values 0.981 | S. cerevisiae deletion strains, locus YHR129C, strain ARP1, hits give low values 0.969 | S. cerevisiae deletion strains, locus YHR142W, strain chs7, hits give low values 0.985 | S. cerevisiae deletion strains, locus YHR200W, strain rpn10, hits give low values 0.953 | S. cerevisiae deletion strains, locus YIL066C, strain RNR3, hits give low values 0.98 | S. cerevisiae deletion strains, locus YIL073C, strain SPO22, hits give low values 0.971 | S. cerevisiae deletion strains, locus YIL125W, strain kgd1, hits give low values 0.981 | S. cerevisiae deletion strains, locus YIR030C, strain dcg1, hits give low values 0.982 | S. cerevisiae deletion strains, locus YJL092W, strain hpr5, hits give low values 1 | S. cerevisiae deletion strains, locus YJL095W, strain BCK1 (second series), hits give low values 0.992 | S. cerevisiae deletion strains, locus YJL095W, strain BCK1, hits give low values 0.916 | S. cerevisiae deletion strains, locus YJL115W, strain asf1, hits give low values 1 | S. cerevisiae deletion strains, locus YJL129C, strain trk1, hits give low values 0.935 | S. cerevisiae deletion strains, locus YJL134W, strain LCB3, hits give low values 0.995 | S. cerevisiae deletion strains, locus YJL154C, strain vps35, hits give low values 1.01 | S. cerevisiae deletion strains, locus YJL164C, strain tpk1, hits give low values 0.992 | S. cerevisiae deletion strains, locus YJL166W, strain qcr8, hits give low values 1 | S. cerevisiae deletion strains, locus YJL168C, strain set2, hits give low values 0.977 | S. cerevisiae deletion strains, locus YJL187C, strain SWE1 (second series), hits give low values 0.965 | S. cerevisiae deletion strains, locus YJL187C, strain SWE1, hits give low values 1.01 | S. cerevisiae deletion strains, locus YJR043C, strain POL32, hits give low values 0.982 | S. cerevisiae deletion strains, locus YKL009W, strain mrt4, hits give low values 0.965 | S. cerevisiae deletion strains, locus YKL068W, hits give low values 0.99 | S. cerevisiae deletion strains, locus YKL085W, strain MDH1 (second series), hits give low values 0.994 | S. cerevisiae deletion strains, locus YKL085W, strain MDH1, hits give low values 0.994 | S. cerevisiae deletion strains, locus YKL160W, strain elf1, hits give low values 0.992 | S. cerevisiae deletion strains, locus YKR001C, strain vps1, hits give low values 1 | S. cerevisiae deletion strains, locus YKR026C, strain gcn3, hits give low values 0.995 | S. cerevisiae deletion strains, locus YKR091W, strain srl3, hits give low values 1 | S. cerevisiae deletion strains, locus YLL001W, strain dnm1, hits give low values 0.994 | S. cerevisiae deletion strains, locus YLL026W, hits give low values 0.995 | S. cerevisiae deletion strains, locus YLL041C, strain sdh2, hits give low values 1 | S. cerevisiae deletion strains, locus YLR027C, strain aat2, hits give low values 1.01 | S. cerevisiae deletion strains, locus YLR039C, strain RIC1, hits give low values 0.989 | S. cerevisiae deletion strains, locus YLR058C, strain SHM2, hits give low values 0.989 | S. cerevisiae deletion strains, locus YLR102C, strain apc9, hits give low values 0.968 | S. cerevisiae deletion strains, locus YLR221C, strain rsa3, hits give low values 0.997 | S. cerevisiae deletion strains, locus YLR258W, strain gsy2, hits give low values 1 | S. cerevisiae deletion strains, locus YLR262C, strain YPT6 (second series), hits give low values 0.951 | S. cerevisiae deletion strains, locus YLR262C, strain YPT6, hits give low values 0.979 | S. cerevisiae deletion strains, locus YLR268W, strain sec22, hits give low values 0.955 | S. cerevisiae deletion strains, locus YLR320W, strain mms22, hits give low values 0.993 | S. cerevisiae deletion strains, locus YLR330W, strain CHS5, hits give low values 1.01 | S. cerevisiae deletion strains, locus YLR342W, strain FKS1 (second series), hits give low values 0.983 | S. cerevisiae deletion strains, locus YLR342W, strain FKS1, hits give low values 0.995 | S. cerevisiae deletion strains, locus YLR357W, strain rsc2, hits give low values 0.985 | S. cerevisiae deletion strains, locus YLR370C, strain arc18, hits give low values 0.989 | S. cerevisiae deletion strains, locus YLR371W, strain rom2, hits give low values 0.979 | S. cerevisiae deletion strains, locus YLR384C, strain iki3, hits give low values 1.01 | S. cerevisiae deletion strains, locus YLR418C, strain cdc73, hits give low values 0.877 | S. cerevisiae deletion strains, locus YML016C, strain PPZ1, hits give low values 0.994 | S. cerevisiae deletion strains, locus YML032C, strain rad52, hits give low values 0.969 | S. cerevisiae deletion strains, locus YML120C, strain ndi1, hits give low values 0.998 | S. cerevisiae deletion strains, locus YML124C, strain tub3, hits give low values 0.981 | S. cerevisiae deletion strains, locus YMR058W, strain fet3, hits give low values 0.998 | S. cerevisiae deletion strains, locus YMR078C, strain ctf18, hits give low values 0.976 | S. cerevisiae deletion strains, locus YMR125W, strain sto1, hits give low values 0.995 | S. cerevisiae deletion strains, locus YMR129W, hits give low values 0.998 | S. cerevisiae deletion strains, locus YMR205C, strain PFK2, hits give low values 0.981 | S. cerevisiae deletion strains, locus YMR223W, strain ubp8, hits give low values 0.977 | S. cerevisiae deletion strains, locus YMR231W, strain pep5, hits give low values 0.995 | S. cerevisiae deletion strains, locus YMR307W, strain GAS1, hits give low values 0.92 | S. cerevisiae deletion strains, locus YNL067W, strain RPL9B, hits give low values 0.98 | S. cerevisiae deletion strains, locus YNL071W, strain lat1, hits give low values 1.01 | S. cerevisiae deletion strains, locus YNL209W, strain ssb2, hits give low values 0.998 | S. cerevisiae deletion strains, locus YNL233W, strain BNI4, hits give low values 0.977 | S. cerevisiae deletion strains, locus YNL248C, strain rpa49, hits give low values 1 | S. cerevisiae deletion strains, locus YNL250W, strain rad50, hits give low values 0.974 | S. cerevisiae deletion strains, locus YNL271C, strain bni1, hits give low values 0.978 | S. cerevisiae deletion strains, locus YNL298W, strain CLA4, hits give low values 0.963 | S. cerevisiae deletion strains, locus YNL307C, strain MCK1, hits give low values 0.928 | S. cerevisiae deletion strains, locus YNL322C, strain KRE1 (second series), hits give low values 0.999 | S. cerevisiae deletion strains, locus YNL322C, strain KRE1, hits give low values 0.985 | S. cerevisiae deletion strains, locus YNR049C, strain mso1, hits give low values 1 | S. cerevisiae deletion strains, locus YNR052C, strain pop2, hits give low values 0.948 | S. cerevisiae deletion strains, locus YOL012C, strain htz1 0.832 | S. cerevisiae deletion strains, locus YOL147C, strain pex11, hits give low values 0.962 | S. cerevisiae deletion strains, locus YOR001W, strain rrp6, hits give low values 1.02 | S. cerevisiae deletion strains, locus YOR061W, strain CKA2, hits give low values 0.993 | S. cerevisiae deletion strains, locus YOR069W, strain VPS5, hits give low values 0.997 | S. cerevisiae deletion strains, locus YOR070C, strain gyp1, hits give low values 1.02 | S. cerevisiae deletion strains, locus YOR080W, strain dia2, hits give low values 0.999 | S. cerevisiae deletion strains, locus YOR083W, strain WHI5, hits give low values 1 | S. cerevisiae deletion strains, locus YOR106W, strain vam3, hits give low values 1 | S. cerevisiae deletion strains, locus YOR136W, strain idh2, hits give low values 0.986 | S. cerevisiae deletion strains, locus YOR144C, strain elg1, hits give low values 0.968 | S. cerevisiae deletion strains, locus YOR184W, strain ser1, hits give low values 0.944 | S. cerevisiae deletion strains, locus YOR265W, strain rbl2, hits give low values 0.993 | S. cerevisiae deletion strains, locus YOR270C, strain vph1, hits give low values 0.987 | S. cerevisiae deletion strains, locus YOR290C, strain snf2, hits give low values 0.984 | S. cerevisiae deletion strains, locus YOR316C, strain cot1, hits give low values 0.974 | S. cerevisiae deletion strains, locus YPL051W, strain arl3, hits give low values 0.998 | S. cerevisiae deletion strains, locus YPL078C, strain atp4, hits give low values 1.01 | S. cerevisiae deletion strains, locus YPL106C, strain sse1, hits give low values 0.995 | S. cerevisiae deletion strains, locus YPL240C, strain hsp82, hits give low values 1 | S. cerevisiae deletion strains, locus YPR119W, strain clb2, hits give low values 0.978 | S. cerevisiae deletion strains, locus YPR141C, strain kar3, hits give low values 0.977 | S. cerevisiae deletion strains, locus YPR163C, strain tif3, hits give low values 0.933 | S. cerevisiae deletion strains, locus YPR167C, strain met16, hits give low values 0.978 | S. cerevisiae deletion strains, strain wtn01, hits give low values 0.971 | S. cerevisiae strains, strain wild type, hits give low values 0.993
